SMILES strings stand for the structures. Where “and” joins values, the source holds several entries; their conditions need not be identical. Equal values may be shown once. Out of some 75,000 compounds screened, about 5,700 (7.6%) were called active. Inconclusive results (about 7%) are left out. The sample as a whole holds a higher share of actives than the screen did. Values without a mark were called inactive. The call rests on the fitted dose curve; in most records, active means well fitted inhibition curve with a large enough effect; inconclusive means small, poorly fitted or top-dose-only effect; inactive means no such curve, though single readings can be large or run the other way.
On the % scale 0 is the no-effect control and ±100 the full control effect; potency means the concentration at half of the fitted maximal effect.

The target in this experiment is 3-hydroxyacyl-CoA dehydrogenase type-2 (Homo sapiens) (UniProt Q99714). Put plainly: qHTS Assay for Inhibitors of HSD17B4, hydroxysteroid (17-beta) dehydrogenase 4.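 Further: the protocol describes HADH2 (HSD17B10) and not the HSD17B4 of the title; nearly all actives have a fitted effect of over 70% in size.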 The following applies: recombinant HSD17B10, NADH fluorescence kinetic; series mostly up to 57.1 µM; activity change, negative = inhibition: at the top concentration. In short, it runs like this:
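Enzyme plus compound, 15 min room temperature; substrate mix added (NAD+ 1 mM, beta-hydroxybutyryl-CoA 90 uM final); plates read kinetically for NADH fluorescence. HADH2 was His-tagged, E. coli-derived, 20 nM.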
For the compound `CCCCNC(=O)CSc1nnc(-c2ccco2)n1C`, the “activity change, negative = inhibition” value is 2.87%. Still for that read-out and setting: in the case of `CCC(=O)Nc1ccc2c(c1)nc(CCN1CCN(C)CC1)n2C` it was 5.81%; in that of `COc1cc(C2C(C(=O)c3ccc(C)o3)=C(O)C(=O)N2Cc2cccnc2)ccc1O` (configuration not stated), -28.4%. For `COc1ccc2[nH]c3c(=O)n(Cc4ccco4)cnc3c2c1`, the Potency is 3.16 µM (active). For `CC(C(=O)O)N1C(=O)c2cccc3cccc1c23` (configuration not stated), the “activity change, negative = inhibition” value is 2.71%. The same measure, in the same setting: the same measure for `CCC(=O)N1CCN=C1SCc1ccc(F)cc1`: 2.13%.

For the compound `CCCn1c(C(O)c2cc(OC)ccc2OC)nc2ccccc21` (configuration not stated), the “activity change, negative = inhibition” value is -0.382%. Same read-out and setting: the same measure for `CC1=C(C(=O)OCc2ccccc2)C(c2ccc(C(F)(F)F)cc2)NC(=O)N1CCCCCC(=O)O` (configuration not stated): 0.423%; for `Cc1ccc2nc(-c3ccccc3)cc(C(=O)O)c2c1`: -22.3%; for `Cc1cc(C)c2nc3c(c([C@H](O)[C@@H]4CCCCN4)c2c1)CC/C3=C/c1ccc(Cl)cc1`: 9.81% [at 11.4 µM]. On the same count and under the same terms, in the case of `CNC(=O)c1c(NC(=O)c2ccc(S(=O)(=O)N3CCOCC3)cc2)sc2c1CCC2` it was -4.1%; in that of `CC/C(=N\O)C(C)(C)/[N+]([O-])=C/c1ccc(Br)cc1`, 15.6%. As to `COc1ccccc1OCCNCC(O)COc1cccc2[nH]c3ccccc3c12` (configuration not stated), the “activity change, negative = inhibition” value is 2.94%. `Cc1cccc(NC(=O)c2ccc3ccccc3n2)n1`: the “activity change, negative = inhibition” value was -20.5%. On the same count and under the same terms, in the case of `Cc1ccc(C)c(S(=O)(=O)n2cnc3ccccc32)c1` it was -2.14%; in that of `CC1CCCC(N2CCN(C(=O)c3ccc(F)cc3)CC2)C1` (configuration not stated), 1.55%; in that of `Cc1cc(NC(=O)CSCc2nc(-c3cccc(Cl)c3)oc2C)no1`, -6.97%. For the compound `COc1ncc2nc(-c3ccc(Cl)cc3)c(=O)n(C)c2n1`, the Potency is 31.6 µM (active). On to `C#CCC(C(=O)OC)(C(=O)OC)C(C[N+](=O)[O-])c1ccccc1` (configuration not stated), for which the activity change, negative = inhibition was -8.6% [at 11.4 µM].

Consider `Cc1c(C(=O)OCC(=O)N(CCC#N)c2ccccc2)oc2c1ccc1ccccc12`, for which the Potency was 31.6 µM (active). On to `N#Cc1c(NC(=O)CSc2nc3ccccc3c(=O)n2Cc2ccco2)sc2c1CCCC2`, for which the “activity change, negative = inhibition” value is -28.8%.

In the case of `CCCCOc1ccc(-c2ncc(C(=O)OCC)c(N)n2)cc1`, the Potency was 31.6 µM (active). In the case of `CCOc1ccccc1NC(=O)C1CCC(CNc2c(N3CCOCC3)c(=O)c2=O)CC1` (configuration not stated), the “activity change, negative = inhibition” value is -4.03%. Same read-out and setting: the same measure for `CC(NC(=O)CN1CCN(Cc2ccc(Cl)cc2)C1=O)c1ccc2c(c1)OCCO2` (configuration not stated): 4.76%. With `Cc1ccc(Oc2nc3ccccc3n3c(C)nnc23)cc1`, the “activity change, negative = inhibition” value is 8.54%. The same measure, in the same setting: in the case of `CC1CC[C@@]23CCC4(C)[C@@]5(C)CCC6C(C)(C)C(O)CC[C@@]6(C)C5C=C[C@@]4(OC2=O)C3C1C` (some centres not stated) it was -0.0461%; in that of `CCCCc1c(O)nc2n(c1=O)CCS2`, 13.8%. As for `CC[C@@H]1Cc2cc(O)ccc2C2=C1c1ccc(O)cc1C[C@H]2CC`, the Potency was 25.1 µM (active). Take `Cc1cc(N2CCCC2)n2nc(C)c(-c3ccccc3)c2n1`: the “activity change, negative = inhibition” value was 1.36%. The same measure, in the same setting: the same measure for `Cc1cc(C)nc(NC(=O)Nc2ccccc2C(F)(F)F)n1`: -1.71%. Same read-out and setting: in the case of `CCN1CCCC1CNC(=O)Cn1cnc2ccc(S(=O)(=O)N3CCC(C)CC3)cc2c1=O` (configuration not stated) it was 0.495%. Consider `COC(=O)[C@@H]1C[C@@]2(O)[C@H](O)[C@H](O)[C@H](O)C[C@H]2N1CC1CCCCC1`, for which the “activity change, negative = inhibition” value is 6%. On the same count and under the same terms, in the case of `CCCCOc1ccc(C(=O)NCc2ccco2)cc1` it was -4.29%; in that of `O=C(O)C1CCN(S(=O)(=O)N2CCOCC2)CC1`, 12.1%; in that of `O=C(CCCN1C(=O)C2C3C=CC(C3)C2C1=O)N1CCN(c2ccccc2)CC1` (configuration not stated), -2.22%. The same measure, in the same setting: in the case of `Cc1ccc2cc(C#N)c(SCC(=O)NCC3CCCO3)nc2c1C` (configuration not stated) it was 12%; in that of `C#CC(C)(C)NC(=O)CSc1nc2c(c(=O)n(C)c(=O)n2C)n1CCCC`, -0.34%. Take `Cc1cc(=O)[nH]c(SCc2cc(Cl)ccc2OC(F)F)n1`: the “activity change, negative = inhibition” value is -11.7%.

As to `COc1ccc2[nH]c(=O)c(CN(CC3CCCO3)C(=O)Nc3ccccc3)cc2c1` (configuration not stated), the Potency was 25.1 µM (active). With `O=C(Nc1ccc(-c2nnc(-c3ccccc3)o2)cc1)C1CCCO1` (configuration not stated), the Potency is 20 µM (active).

In the case of `Cc1c(C(=O)Nc2ccccc2Cl)oc2ccc(S(=O)(=O)N3CCC4(CC3)OCCO4)cc12`, the Potency was 25.1 µM (active).

For `Cc1ccc(S(=O)(=O)c2c(N)n(C)c3nc4ccccc4nc23)cc1`, the Potency was 25.1 µM (active). For the compound `FC(F)(F)c1cc(-c2cccs2)nc(NCc2ccco2)n1`, the Potency was 31.6 µM (active). With `COC(=O)[C@@]1(Cc2ccc(F)cc2)[C@H]2c3cc(C(=O)N4CCCC4)n(Cc4ccc(OC(F)(F)F)cc4)c3C[C@H]2CN1C(=O)c1ccccc1`, the “activity change, negative = inhibition” value was 3.57%. The same measure, in the same setting: in the case of `Cc1nc2ccccc2c2oc(C(=O)NCCCN3CCC(C)CC3)cc12` it was -22.8%; in that of `CCCCn1nnnc1NCc1cc(OC)c(OC)c(OC)c1`, 13.8%. Still for that read-out and setting: in the case of `CSc1nnc(-c2ccncc2)n1CCCN1CCCC1=O` it was -3.99%. On to `N#Cc1nc(COc2ccc(Cl)cc2)oc1N1CCCC1`, for which the “activity change, negative = inhibition” value was -12.5%.

For `O=C(O)CS(=O)c1ccc2c3c(cccc13)C(=O)c1ccccc1-2` (configuration not stated), the activity change, negative = inhibition was -2.63% [at 11.4 µM]. `COc1ccc(S(=O)(=O)N2CCN(C(=O)c3cccs3)CC2)cc1OC`: the Potency is 3.98 µM (active). Take `O=C(O)CCCCC(=O)O`: the “activity change, negative = inhibition” value is 2.81%. For `CCOc1nc(OCC)nc(-n2cc(-c3ccccc3)nn2)n1`, the “activity change, negative = inhibition” value was -3.82%. Same read-out and setting: the same measure for `Cn1c(NC(=O)c2ccc3c(c2)OCO3)cc(=O)n(C)c1=O`: -13.5%. As for `Cc1nc2c(c(=O)n1Cc1ccco1)c1nc3ccccc3nc1n2Cc1ccccc1`, the Potency was 25.1 µM (active).

`COc1ccc(N2C(=O)CCC(C(=O)Nc3ccccn3)C2c2ccc(OC)c(OC)c2)cc1` (configuration not stated): the “activity change, negative = inhibition” value was 16.6%. As to `COc1ccc(-c2nc3cnc(Oc4ccccc4)nc3n(Cc3cccs3)c2=O)cc1`, the Potency is 12.6 µM (active). With `CC(C)OCCCNc1ncnc2c1[nH]c1ccc(F)cc12`, the Potency was 25.1 µM (active). Take `CO[C@@H]1COC(=O)[C@H](Cc2ccccc2)NC(=O)C/C=C\[C@@H](C)[C@H](OC)COC(=O)[C@@H](C)NC(=O)C/C=C\[C@H]1C`: the activity change, negative = inhibition was 5.16% [at 11.4 µM] and 0.0428% [at 11.4 µM]. As to `CC(=O)N(Cc1cccs1)C1CCOC(C)(C)C1` (configuration not stated), the “activity change, negative = inhibition” value is -3.43%. The same measure, in the same setting: in the case of `CC1Cn2c(nnc2-c2cccs2)S1` (configuration not stated) it was -1.46%. For the compound `COc1ccc(OC)c(Nc2nc(-c3ccc(O)c(O)c3)cs2)c1`, the Potency is 7.94 µM (active). `Cc1c(C(=O)NCCN2CCOCC2)sc2nc(-c3ccc(F)cc3)cn12`: the “activity change, negative = inhibition” value is 6.66%.

Take `OC(COc1ccccc1)Cn1cc(Br)cn1` (configuration not stated): the “activity change, negative = inhibition” value is 7.04%. As to `CC1CCN(c2oc(-c3ccccc3F)nc2C#N)CC1`, the Potency is 31.6 µM (active). `Cc1noc(NS(=O)(=O)c2ccc(NC(=O)C34CCC(CC3)C4)cc2)c1C`: the “activity change, negative = inhibition” value is 8.81%. `O=c1[nH]c(-c2cccs2)nc2ccccc12`: the “activity change, negative = inhibition” value was -2.67%. The same measure, in the same setting: the same measure for `CCOC(=O)c1ccccc1NC(=O)CC1Nc2ccccc2NC1=O` (configuration not stated): 0.318%.

For the origin of these results see PubChem BioAssay AID893 (National Center for Advancing Translational Sciences (NCATS), 2007).
